Results on 7 compounds are retold here after PubChem BioAssay (Tox21).

Assay [1] can be described thus: A CellTox Green Cytotoxicity Assay to monitor cytotoxicity in HEK293 cells - 8 hour (AID 1224884). Note: nearly all actives have a fitted effect of over 35% in size. Note: potency is the fitted concentration of half-maximal effect. The procedure, abridged: (§1)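 Dead-cell fluorescence measured kinetically: asymmetric cyanine dye, HEK293, 600 cells/well, 5 h settle, 23 nL cpd/DMSO, 37 C, reads 0–40 h every 8 h.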
Assay [2] in a line: qHTS RealTime-Glo MT Cell Viability Assay in HEK293 cells - 8 hour (AID 1224887). For activity change, negative = cytotoxicity: top concentration of the series differs between compounds. Note: nearly all actives have a fitted effect of over 50% in size. Note: potency is the fitted concentration of half-maximal effect. A digest of the protocol: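 600 HEK293 cells per well, dispensed already mixed with RealTime-Glo MT reagents. Compound dosing came 5 h later. The same wells were read for luminescence at 0, 8, 16, 24, 32 and 40 h of exposure at 37 C.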
In general terms: Quantitative high-throughput screening tests each substance at several concentrations.

The nature of assay [3]: A CellTox Green Cytotoxicity Assay to monitor cytotoxicity in HEK293 cells - 16 hour (AID 1224888). Note: nearly all actives have a fitted effect of over 35% in size. Note: potency is the fitted concentration of half-maximal effect. The procedure, abridged:
as §1

The nature of assay [4]: qHTS RealTime-Glo MT Cell Viability Assay in HepG2 cells - 0 hour (AID 1224889). Note: nearly all actives have a fitted effect of over 50% in size. The procedure, abridged:
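Compound treatment began 5 h after plating HepG2 cells (600/well) with NanoLuc luciferase and prosubstrate. Plates stayed at 37 C for 40 h; luminescence was captured at six time points, 0 h through 40 h.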

Assay [5] in a line: A CellTox Green Cytotoxicity Assay to monitor cytotoxicity in HepG2 cells - 8 hour (AID 1224890). Note: nearly all actives have a fitted effect of over 45% in size. Note: potency is the fitted concentration of half-maximal effect. The procedure, abridged: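 First, HepG2 cells (600/well) mixed with reagent were plated; second, after 5 h at 37 C they received compounds via pintool; third, fluorescence was measured at 0 h through 40 h at 8 h intervals.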
Assay [6] can be described thus: qHTS assay to identify small molecule antagonists of the androgen receptor (AR) signaling pathway using the MDA cell line in the presence of 0.5 nM R1881 - cell viability counter screen (AID 1259242). Note: nearly all actives have a fitted effect of over 45% in size. Note: potency is the fitted concentration of half-maximal effect. A digest of the protocol:
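qHTS format. MDA-kb2 (MMTV-luc, AR/GR responsive) + cpd + 0.5 nM R1881 final, 16 hr 37C/0% CO2 → CellTiter-Fluor 30 min → fluorescence intensity.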

Assay [7] in a line: qHTS assay to identify small molecule HDAC inhibitors (AID 1259364).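 Note: wild-type HCT-116 cells with endogenous class I/II HDAC activity; top concentration of the series differs between compounds; nearly all actives have a fitted effect of over 45% in size.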 A digest of the protocol: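 Quantitative high-throughput format: overnight-seeded HCT-116 cells got compounds for 2 hr at 37C; HDAC-Glo I/II reagent added, 30 min RT, luminescence measured.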
Assay [8] can be described thus: qHTS assay to identify small molecule HDAC inhibitors - cell viability counter screen (AID 1259365). Note: series mostly up to about 92 µM; nearly all actives have a fitted effect of over 50% in size. The procedure, abridged:
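To flag cytotoxic hits, 1,500 wild-type HCT-116 cells per well, plated the day before, receive test compounds for 2hr at 37 C before CellTiter-Glo reagent and a luminescence read.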

Assay [9] can be described thus: qHTS assay to identify small molecule antagonists of the sonic hedgehog signaling (Shh) pathway - cell viability counter screen (AID 1259367). Note: nearly all actives have a fitted effect of over 55% in size. Note: potency is the fitted concentration of half-maximal effect. The procedure, abridged: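 Fluorescence read-out (CellTiter-Fluor, 1 hr at 37C) taken after 23 hr compound treatment of 3T3 Gli1-Luc cells stimulated with conditioned medium. Cells were seeded at 2,000 per well and pre-incubated 4 hr.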

A short description of assay [10]: qHTS assay to identify small molecule agonists of the sonic hedgehog signaling (Shh) pathway (AID 1259368; calls by dose curve;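 note: NIH/3T3-derived 3T3Gli1-Luc cells carrying a stable Gli1-driven firefly luciferase reporter; series mostly up to about 92 µM; nearly all actives have a fitted effect of over 15% in size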). A digest of the protocol:
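Quantitative high-throughput format using a Gli1-driven firefly luciferase reporter line derived from NIH/3T3 cells. After a 24 hr compound treatment at 37 C and 5% CO2, luminescence reported Gli1 response element activity.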

The nature of assay [11]: qHTS assay to identify small molecule antagonists of the sonic hedgehog signaling (Shh) pathway (AID 1259369; calls by dose curve; note: nearly all actives have a fitted effect of over 45% in size; note: potency is the fitted concentration of half-maximal effect). A digest of the protocol: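 Stable Gli1-Luc reporter NIH/3T3 clone; quantitative HTS in stimulated mode with conditioned medium. Luminescence measured after 24hr compound treatment at 37 C.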
Assay [12] concerns the target Estrogen receptor beta (Homo sapiens) (UniProt Q92731). In words: qHTS assay to identify small molecule antagonists of the estrogen receptor beta (ER-beta) signaling pathway (AID 1259378; active = well fitted inhibition curve with a large enough effect in the signal ratio in the repeat runs, not every such curve was filed as active; the % refers to the signal ratio). The procedure, abridged:
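ER-beta-UAS-bla HEK293T cells in 2% charcoal-stripped FBS medium treated with compound plus 1nM final 17-beta-estradiol for 16 hr at 37C. Beta-lactamase reporter read by FRET substrate fluorescence after 2 hours at room temperature.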

Assay [13] in a line: qHTS RealTime-Glo MT Cell Viability Assay in HEK293 cells - 24 hour (AID 1224886). For activity change, negative = cytotoxicity: top concentration of the series differs between compounds. Note: nearly all actives have a fitted effect of over 50% in size. Note: potency is the fitted concentration of half-maximal effect. The procedure, abridged: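 Quantitative high-throughput screen of the Tox21 10K library in HEK293: cells and RealTime-Glo reagents plated together, compound added at 5 h, luminescence monitored through 40 h at 37 C.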
The nature of assay [14]: qHTS assay to identify small molecule antagonists of the estrogen receptor alpha (ER-alpha) signaling pathway using the BG1 cell line in the presence of 0.1 nM 17-beta-estradiol - cell viability counter screen (AID 1259241). Note: nearly all actives have a fitted effect of over 40% in size. Note: potency is the fitted concentration of half-maximal effect. The procedure, abridged:
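CellTiter-Fluor read (30 min, 37C) on ER-alpha/ERE-luc VM7Luc4E2 cells; 22 hr compound treatment; agonist 0.1 nM E2 final; same-well multiplex.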

Assay [15] concerns the target Androgen receptor (Homo sapiens) (UniProt P10275). In words: qHTS assay to identify small molecule antagonists of the androgen receptor (AR) signaling pathway using the MDA cell line in the presence of 0.5 nM R1881 (AID 1259243). Note: nearly all actives have a fitted effect of over 50% in size. Note: potency is the fitted concentration of half-maximal effect. A digest of the protocol:
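Antagonist mode quantitative HTS in MDA-kb2 MMTV-luciferase cells, agonist R1881 at 0.5 nM final, 16 hr exposure at 37C and 0% CO2, luminescent detection.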

The nature of assay [16]: qHTS assay to identify small molecule agonists of the sonic hedgehog signaling (Shh) pathway - cell viability counter screen (AID 1259366). Note: nearly all actives have a fitted effect of over 50% in size. Note: potency is the fitted concentration of half-maximal effect. The procedure, abridged: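 Fluorescence from CellTiter-Fluor reports live cells in this counter screen. NIH/3T3-derived Gli1-Luc reporter cells receive test compounds for 24hr at 37C; reagent goes in at 23hr.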
In assay [17] the target is Estrogen receptor beta (Homo sapiens) (UniProt Q92731). The assay can be described thus: qHTS assay to identify small molecule agonists of the estrogen receptor beta (ER-beta) signaling pathway (AID 1259377; active = well fitted activation curve with a large enough effect in the signal ratio in the repeat runs, not every such curve was filed as active; the % refers to the signal ratio). A digest of the protocol: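 Screening used GripTite ER-beta-UAS-bla cells held in 2% charcoal-stripped FBS medium. After overnight (16 hr) compound incubation at 37C, beta-lactamase activity was detected with a FRET substrate by fluorescence.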

Assay [18] can be described thus: qHTS assay to identify small molecule phospholipidosis (PLD) inducers (AID 1259344; active = well fitted curve in the direction sought with a large enough effect; an effect the other way counts as inactive or inconclusive). A digest of the protocol: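 Read-out is LipidTOX Red fluorescence (ex 595/em 615) imaged in HepG2 cells after 24 h compound exposure at 37 C, with Hoechst nuclear counterstain (ex 352/em 461) allowing per-cell normalisation.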
In assay [19] the target is Estrogen receptor (Homo sapiens) (UniProt P03372). In words: qHTS assay to identify small molecule antagonists of the estrogen receptor alpha (ER-alpha) signaling pathway using the BG1 cell line in the presence of 0.1 nM 17-beta-estradiol (AID 1259244). Note: nearly all actives have a fitted effect of over 50% in size. The procedure, abridged: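 Reporter is a stably transfected luciferase under four estrogen responsive elements in VM7Luc4E2 cells expressing native full-length ER-alpha; inhibition of 0.1 nM (final) 17beta-estradiol-driven signal over 22 h is read by luminescence.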

A number with no mark means an inactive call. Results filed as inconclusive are left out. Calls of active or inactive are those of the source. Unless noted, calls come from the whole dose curve; as a rule, active = well fitted curve in the direction sought with a large enough effect in the repeat runs; inconclusive = weak or mixed curves; inactive = no such curve, though single readings can be large; an effect the other way counts as inactive or inconclusive.
% is set by controls: 0 for no effect and ±100 for the full control effect.

Sequence of Estrogen receptor (Homo sapiens) (P03372 whole entry, looked up): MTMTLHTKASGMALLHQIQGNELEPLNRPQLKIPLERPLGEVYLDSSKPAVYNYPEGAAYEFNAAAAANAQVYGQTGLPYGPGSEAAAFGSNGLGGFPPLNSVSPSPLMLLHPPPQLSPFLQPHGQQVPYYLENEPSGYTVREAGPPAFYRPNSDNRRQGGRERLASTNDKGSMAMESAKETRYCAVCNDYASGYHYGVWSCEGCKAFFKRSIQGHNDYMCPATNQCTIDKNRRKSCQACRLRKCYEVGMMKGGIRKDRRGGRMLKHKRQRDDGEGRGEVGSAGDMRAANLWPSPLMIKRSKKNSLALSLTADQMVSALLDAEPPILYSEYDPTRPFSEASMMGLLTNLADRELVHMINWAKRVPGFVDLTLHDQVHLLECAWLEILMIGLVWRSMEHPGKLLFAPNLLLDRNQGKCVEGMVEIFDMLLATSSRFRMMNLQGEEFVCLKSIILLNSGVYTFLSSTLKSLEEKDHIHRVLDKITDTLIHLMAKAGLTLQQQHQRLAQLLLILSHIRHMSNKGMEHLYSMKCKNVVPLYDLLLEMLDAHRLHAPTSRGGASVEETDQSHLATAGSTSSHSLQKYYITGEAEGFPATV
Sequence of Estrogen receptor beta (Homo sapiens) (Q92731 whole entry, looked up): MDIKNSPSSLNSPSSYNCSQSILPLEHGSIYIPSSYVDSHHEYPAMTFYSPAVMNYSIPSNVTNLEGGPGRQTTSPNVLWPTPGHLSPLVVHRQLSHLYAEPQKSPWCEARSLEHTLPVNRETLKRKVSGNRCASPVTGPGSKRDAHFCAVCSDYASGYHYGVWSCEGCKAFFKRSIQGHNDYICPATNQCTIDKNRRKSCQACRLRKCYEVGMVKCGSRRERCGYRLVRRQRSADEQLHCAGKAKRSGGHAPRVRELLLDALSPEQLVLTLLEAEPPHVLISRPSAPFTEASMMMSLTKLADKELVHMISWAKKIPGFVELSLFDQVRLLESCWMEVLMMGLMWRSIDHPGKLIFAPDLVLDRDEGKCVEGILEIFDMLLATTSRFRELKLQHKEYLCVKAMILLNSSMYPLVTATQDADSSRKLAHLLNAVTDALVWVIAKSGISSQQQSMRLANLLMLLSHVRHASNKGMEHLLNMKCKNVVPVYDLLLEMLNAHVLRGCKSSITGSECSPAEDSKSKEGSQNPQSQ
Sequence of Androgen receptor (Homo sapiens) (P10275 whole entry, looked up): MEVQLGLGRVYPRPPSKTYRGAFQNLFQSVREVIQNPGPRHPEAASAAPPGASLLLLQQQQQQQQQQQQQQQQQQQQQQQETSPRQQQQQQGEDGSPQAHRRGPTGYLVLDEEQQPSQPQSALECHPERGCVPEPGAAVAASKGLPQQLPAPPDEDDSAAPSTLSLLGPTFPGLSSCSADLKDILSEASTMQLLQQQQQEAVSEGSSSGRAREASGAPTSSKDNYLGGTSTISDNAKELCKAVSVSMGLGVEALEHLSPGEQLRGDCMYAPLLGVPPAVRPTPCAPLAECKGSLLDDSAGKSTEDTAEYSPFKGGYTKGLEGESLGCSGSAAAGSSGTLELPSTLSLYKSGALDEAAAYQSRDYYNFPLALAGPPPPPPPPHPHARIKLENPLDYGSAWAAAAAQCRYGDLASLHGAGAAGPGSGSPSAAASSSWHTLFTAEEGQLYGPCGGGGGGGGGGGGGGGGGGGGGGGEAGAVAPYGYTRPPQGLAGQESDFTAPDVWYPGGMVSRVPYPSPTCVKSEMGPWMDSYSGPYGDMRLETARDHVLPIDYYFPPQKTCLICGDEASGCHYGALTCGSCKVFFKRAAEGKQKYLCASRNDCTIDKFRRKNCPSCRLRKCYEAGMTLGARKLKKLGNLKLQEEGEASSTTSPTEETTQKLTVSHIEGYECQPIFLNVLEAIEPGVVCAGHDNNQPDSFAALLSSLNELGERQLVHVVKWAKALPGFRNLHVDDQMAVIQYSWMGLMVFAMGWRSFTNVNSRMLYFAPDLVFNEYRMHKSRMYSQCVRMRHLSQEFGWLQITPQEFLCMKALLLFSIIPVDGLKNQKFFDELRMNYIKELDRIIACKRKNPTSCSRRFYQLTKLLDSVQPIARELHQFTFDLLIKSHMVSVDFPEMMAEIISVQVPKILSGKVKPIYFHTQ

`CO[Si](OC)(c1ccccc1)c1ccccc1`: the Potency entry in assay [1], in assay [2], in assay [3], in [4], in assay [5] and in assay [6] was “inactive” in each case. In addition, the Potency entry in assay [7], in [8], in [10] and in [12] was “inactive” throughout. Besides, the results for the Potency in [9] and in [11] were 43.3 µM (active) and 21.7 µM (active), respectively.

As to `N#CCCOCCC#N`, the Potency entry in [1], in assay [13], in assay [2], in [3], in assay [4] and in [5] was “inactive” each time. The Potency result in assay [14], in [6], in [15], in assay [7], in assay [8] and in assay [16] was “inactive” in each case. Moreover, the Potency result in [9], in assay [10] and in assay [12] was “inactive” in each case. Also, the compound was called inactive in assay [17].

In the case of `CCCCCN=C(N)N/N=C/c1c[nH]c2ccc(OC)cc12`, the Potency was 15.1 µM (active) in [1]; 8.49 µM (active) in assay [2]; 7.56 µM (active) in assay [3]; 10.7 µM (active) in assay [5]; 29.8 µM (active) in assay [14]; 13.3 µM (active) in assay [6]. For the same compound, the Potency is 13.3 µM (active) in [9] and 1.68 µM (active) in assay [11]. Moreover, the Potency result in assay [18], in [7] and in assay [10] was “inactive” in each case.

As for `C/C=C/C(=O)C1=C(C)C=CCC1(C)C`, the Potency entry in [1], in assay [2], in [3], in assay [4], in assay [5] and in [14] was “inactive” in each case. The Potency entry in [6], in assay [15], in assay [19], in assay [7], in assay [16] and in assay [9] was “inactive” throughout. Also, the Potency entry in assay [10] and in assay [11] was “inactive” each time.

In the case of `C=CC(=O)OCCOC1C2CCC1C1CC=CC12` (stereo not given), the cytotoxicity increase is -0.0811% [at 15.8 µM] in assay [1] and -9.41% [at 15.8 µM] in [5]. Also, the activity change, negative = cytotoxicity in assay [13] is -2.24% [at 15.8 µM]; in [4] it was 5.34% [at 15.8 µM]; in assay [14], 0.54% [at 19 µM]; in [8], 3.58% [at 19 µM]. The activity change in assay [3] is -0.617% [at 15.8 µM, hits give high values]; in assay [10], -1.29% [at 18.9 µM, hits give high values]. Besides, the viability change, negative = cytotoxic in [6] was 0.35% [at 19 µM]; in assay [9] it was 5.82% [at 19 µM]. Also, the activity, negative = inhibition in assay [15] was -0.369% [at 19 µM]. The activity change, negative = inhibition in [19] was 2.43% [at 19 µM]; in assay [7], 5.48% [at 19 µM]; in [11], 6.04% [at 19 µM].

On to `COc1cc(/C=C/C(=O)CC(=O)/C=C/c2ccc(O)c(OC)c2)ccc1O`, for which the Potency is 49.3 µM (active) in assay [1]; 31.1 µM (active) in assay [13]; 49.3 µM (active) in assay [3]; 49.3 µM (active) in assay [5]; 15.4 µM (active) in assay [15]; 30.8 µM (active) in assay [16]. The Potency in assay [9] was 24.5 µM (active); in assay [11], 8.69 µM (active). Further, the Potency entry in assay [14], in assay [18] and in assay [7] was “inactive” throughout.

As for `CCCC(C)C=O` (stereo not given), the Potency entry in [1], in assay [13], in assay [2], in assay [3], in assay [4] and in assay [5] was “inactive” each time. For the same compound, the Potency entry in assay [14], in [6], in assay [19], in assay [7], in [8] and in assay [16] was “inactive” each time. In addition, the Potency entry in assay [9], in [10], in [11] and in assay [12] was “inactive” throughout. Moreover, the result in assay [17] was inactive.
